# From PubChem BioAssay (NCATS)
# Where “and” joins values, the source holds several entries; their conditions need not be identical. Identical values can stand only once. Records with an inconclusive call do not appear. A call without a number means that no potency is given here. Calls of active or inactive are those of the source. The call rests on the fitted dose curve; in most records, active means well fitted curve in the direction sought with a large enough effect; inconclusive means small, poorly fitted or top-dose-only effect, or another doubt; inactive means no such curve, though single readings can be large; an effect the other way counts as inactive or inconclusive.
# Tests used:
# [1] = Cellular Toxicity (caspase-3) N2a (AID 665);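 further: compound exposure lasted 16 h at 37 °C before readout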
# Procedure, shortened: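 Mouse N2a neuroblastoma cells, 1500 per well, treated 16 h at 37 °C in complete medium; caspase-3/7 activity by Caspase-Glo luminescence after 1 h. Normalized to DMSO and 10 uM staurosporine; AC50 from Hill fits.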
# [2] = Cellular Toxicity (caspase-3) NIH 3T3 (AID 666)
# Procedure, shortened: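 Mouse NIH 3T3 fibroblasts (1000/well) treated 16 h at 37 C; caspase-3/7 activity measured by Caspase-Glo 3/7 luminescence after 20 min. Normalized to DMSO and 100 uM tamoxifen; AC50 from Hill fits.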
# [3] = Cellular Toxicity (caspase-3) Renal Proximal Tubule (AID 667);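 further: cells exposed to compound for 16 hours at 37 °C before detection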
# Procedure, shortened: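 Caspase-Glo 3/7 read-out, rat primary kidney proximal tubule cells. Compound exposure 16 h, 37 °C; detection after 1 h at RT. Activity scaled to DMSO and 10 uM staurosporine.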
# [4] = Confirmation and Secondary Assay for Modulators of Hemoglobin Beta Chain Splicing at IVS2 654 locus (AID 910);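 further: HeLa cells stably carrying EGFP split by mutant beta-globin IVS2-654 intron; per-well total GFP intensity by laser scanning cytometry after 2-day treatment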
# Procedure, shortened: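 Readout: per-well total peak green fluorescence (488 nm ex, 500–520 nm em) from objects 5–250 µm, reflecting correct splicing of an EGFP-654 reporter. Compounds were applied for 2 days at 37 °C to overnight-plated HeLa EGFP-654 cells; controls were DMSO and 500 nM IVS2-654 PNA.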
# [5] = molecular target: Cytochrome P450 3A4 (Homo sapiens) (UniProt P08684); assay: qHTS Assay for Inhibitors and Substrates of Cytochrome P450 3A4 (AID 884); further: nearly all actives have a fitted effect of over 50% in size; further: potency means the concentration at half of the fitted maximal effect
# Procedure, shortened: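 20 nM human CYP3A4 with 25 uM Luciferin-PPXE (at KM) in 200 mM KPO4, preincubated 10 min with compound; NADPH regeneration started a 60 min RT reaction. Luciferin detected by luminescence, normalized to 57 uM ketoconazole as full inhibition.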
# [6] = molecular target: Cytochrome P450 2C9 (Homo sapiens) (UniProt P11712); assay: qHTS Assay for Inhibitors and Substrates of Cytochrome P450 2C9 (AID 883); further: nearly all actives have a fitted effect of over 60% in size; further: potency means the concentration at half of the fitted maximal effect
# Procedure, shortened: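 Turnover of Luciferin-H (100uM, KM) by 10nM human CYP2C9 was measured over 60 min at 37C with NADPH regeneration; inhibitors and some substrates reduce luminescence. Data normalized to sulphaphenazole 57uM.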
# [7] = molecular target: Cytochrome P450 3A4 (Homo sapiens) (UniProt P08684); assay: qHTS Assay for Activators of Cytochrome P450 3A4 (AID 885); further: nearly all actives have a fitted effect of over 65% in size
# Procedure, shortened: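 20nM CYP3A4 + 25uM Luciferin-PPXE (=KM), 200mM KPO4; cpd 10 min RT; NADPH regen, 60 min RT; stop w/ detection buffer, 20 min; luminescence. Normalized to 57 uM ketoconazole.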
# [8] = molecular target: Cytochrome P450 2D6 (Homo sapiens) (UniProt P10635); assay: qHTS Assay for Inhibitors and Substrates of Cytochrome P450 2D6 (AID 891); further: nearly all actives have a fitted effect of over 60% in size; further: potency means the concentration at half of the fitted maximal effect
# Procedure, shortened: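 Human CYP2D6 (5 nM) with 30 uM Luciferin-ME EGE (at Km) in 100 mM KPO4, compound preincubated 10 min, then NADPH regeneration system for 60 min at room temperature. Luciferin read by luminescence; normalized to 1.43 uM quinidine.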
# [9] = molecular target: Cytochrome P450 2C19 (Homo sapiens) (UniProt P33261); assay: qHTS Assay for Inhibitors and Substrates of Cytochrome P450 2C19 (AID 899); further: nearly all actives have a fitted effect of over 60% in size; further: potency means the concentration at half of the fitted maximal effect
# Procedure: NIH Molecular Libraries Screening Centers Network [MLSCN]
# NIH Chemical Genomics Center [NCGC]
# The P450 gene superfamily is involved in the metabolism and clearance of xenobiotics. This assay used human CYP2C19 to measure the hydroxylation of ethylene glycol ester of 6' deoxyluciferin (Luciferin-H EGE; […]) to luciferin. The luciferin is then measured by luminescence after the addition of a luciferase detection reagent. Luciferin-H EGE concentration in the assay was equal to its KM for CYP2C19. Inhibitors and some substrates limit the production of luciferin, and decrease measured luminescence.
# NCGC Assay Protocol Summary:
# Two uL of enzyme and substrate mix (final concentrations: 5nM CYP2C19, 10uM Luciferin-H EGE, 50mM KPO4) were dispensed into a white, solid bottom 1536-well microtiter plate. 23nL of compound was transferred by a pin tool. The plate was incubated at 37C for 10 min. Two uL of an NADPH regeneration solution (Promega supplied reagent) was dispensed and the reaction was allowed to continue for 60 min at 37C. Then the reaction was stopped by reconstituted luciferin detection buffer. After another 20 min of incubation the plate was read on the ViewLux (Perkin Elmer) at 60 sec exposure and 2x2 binning. This protocol was carried out with Promega-Glo reagents and further information can be found at http://www.promega.com/tbs/tb325/tb325.pdf. Data were normalized to the to AC100 inhibition (57uM ketoconazole).
# Keywords: P450, CYP2C19, Luciferase, MLSMR, MLSCN, NIH Roadmap, qHTS, NCGC
# [10] = molecular target: Guanine nucleotide-binding protein G(i) subunit alpha-1 (Homo sapiens) (UniProt P63096); assay: qHTS Assay for Inhibitors of RGS12 GoLoco Motif Activity (Green Fluorophore) (AID 879);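 further: negative values mean loss of peptide binding seen as reduced polarization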
# Procedure, shortened: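 Fluorescence polarization assay: 50 nM Gαi1 with 10 nM FITC-labeled RGS12 GoLoco peptide in 10 mM Tris pH 7.5, 150 mM NaCl, 0.1 mM GDP, 0.05% NP40, 10 min at room temperature with compound.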
# Sequence of Cytochrome P450 2C19 (Homo sapiens) (P33261 whole entry, looked up): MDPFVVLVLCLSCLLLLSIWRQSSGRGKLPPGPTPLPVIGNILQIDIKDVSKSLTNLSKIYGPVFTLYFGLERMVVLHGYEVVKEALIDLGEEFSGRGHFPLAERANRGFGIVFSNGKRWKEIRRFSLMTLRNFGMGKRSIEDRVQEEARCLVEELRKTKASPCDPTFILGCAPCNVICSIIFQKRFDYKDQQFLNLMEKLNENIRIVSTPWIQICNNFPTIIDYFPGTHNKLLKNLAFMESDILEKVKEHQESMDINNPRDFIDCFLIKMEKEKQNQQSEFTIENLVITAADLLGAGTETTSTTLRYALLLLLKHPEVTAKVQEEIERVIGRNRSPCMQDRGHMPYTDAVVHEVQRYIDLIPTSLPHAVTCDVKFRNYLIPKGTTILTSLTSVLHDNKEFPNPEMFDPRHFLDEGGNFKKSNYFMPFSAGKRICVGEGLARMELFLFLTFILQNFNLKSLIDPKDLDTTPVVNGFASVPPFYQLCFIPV
# Sequence of Guanine nucleotide-binding protein G(i) subunit alpha-1 (Homo sapiens) (P63096 whole entry, looked up): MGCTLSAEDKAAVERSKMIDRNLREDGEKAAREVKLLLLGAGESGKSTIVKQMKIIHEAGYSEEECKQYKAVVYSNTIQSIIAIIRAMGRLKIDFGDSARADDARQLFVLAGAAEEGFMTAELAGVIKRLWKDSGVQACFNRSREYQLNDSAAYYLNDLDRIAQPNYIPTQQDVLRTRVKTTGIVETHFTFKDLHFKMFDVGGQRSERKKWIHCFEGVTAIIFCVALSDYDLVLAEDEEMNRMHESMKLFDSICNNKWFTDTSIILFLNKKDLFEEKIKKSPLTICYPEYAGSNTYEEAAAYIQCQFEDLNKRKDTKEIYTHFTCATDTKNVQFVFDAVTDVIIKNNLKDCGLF
# Sequence of Cytochrome P450 2D6 (Homo sapiens) (P10635 whole entry, looked up): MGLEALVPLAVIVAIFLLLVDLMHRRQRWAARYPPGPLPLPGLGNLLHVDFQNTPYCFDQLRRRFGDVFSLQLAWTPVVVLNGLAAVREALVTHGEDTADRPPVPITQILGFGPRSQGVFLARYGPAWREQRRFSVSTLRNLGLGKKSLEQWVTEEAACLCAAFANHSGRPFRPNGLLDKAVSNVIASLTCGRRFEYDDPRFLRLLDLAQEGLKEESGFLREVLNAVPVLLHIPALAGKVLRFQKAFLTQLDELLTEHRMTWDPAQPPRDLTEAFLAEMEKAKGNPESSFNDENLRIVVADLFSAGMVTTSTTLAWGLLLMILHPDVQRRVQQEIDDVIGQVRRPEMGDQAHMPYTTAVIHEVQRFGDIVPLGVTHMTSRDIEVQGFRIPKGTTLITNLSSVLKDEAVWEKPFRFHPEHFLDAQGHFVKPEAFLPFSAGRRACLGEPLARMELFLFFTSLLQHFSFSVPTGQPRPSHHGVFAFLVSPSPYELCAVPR
# Sequence of Cytochrome P450 2C9 (Homo sapiens) (P11712 whole entry, looked up): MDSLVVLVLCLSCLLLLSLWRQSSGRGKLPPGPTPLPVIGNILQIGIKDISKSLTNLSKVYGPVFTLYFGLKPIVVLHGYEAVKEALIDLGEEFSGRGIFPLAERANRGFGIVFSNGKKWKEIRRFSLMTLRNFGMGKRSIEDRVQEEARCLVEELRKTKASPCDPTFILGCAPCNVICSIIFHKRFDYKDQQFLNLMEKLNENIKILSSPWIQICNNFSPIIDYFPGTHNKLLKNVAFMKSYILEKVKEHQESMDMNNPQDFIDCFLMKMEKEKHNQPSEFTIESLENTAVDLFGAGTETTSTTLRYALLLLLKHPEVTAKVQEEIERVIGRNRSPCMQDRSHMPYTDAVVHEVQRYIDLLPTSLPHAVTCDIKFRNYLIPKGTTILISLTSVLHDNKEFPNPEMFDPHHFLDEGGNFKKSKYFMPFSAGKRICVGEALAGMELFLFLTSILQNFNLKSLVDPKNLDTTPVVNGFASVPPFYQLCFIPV
# Sequence of Cytochrome P450 3A4 (Homo sapiens) (P08684 whole entry, looked up): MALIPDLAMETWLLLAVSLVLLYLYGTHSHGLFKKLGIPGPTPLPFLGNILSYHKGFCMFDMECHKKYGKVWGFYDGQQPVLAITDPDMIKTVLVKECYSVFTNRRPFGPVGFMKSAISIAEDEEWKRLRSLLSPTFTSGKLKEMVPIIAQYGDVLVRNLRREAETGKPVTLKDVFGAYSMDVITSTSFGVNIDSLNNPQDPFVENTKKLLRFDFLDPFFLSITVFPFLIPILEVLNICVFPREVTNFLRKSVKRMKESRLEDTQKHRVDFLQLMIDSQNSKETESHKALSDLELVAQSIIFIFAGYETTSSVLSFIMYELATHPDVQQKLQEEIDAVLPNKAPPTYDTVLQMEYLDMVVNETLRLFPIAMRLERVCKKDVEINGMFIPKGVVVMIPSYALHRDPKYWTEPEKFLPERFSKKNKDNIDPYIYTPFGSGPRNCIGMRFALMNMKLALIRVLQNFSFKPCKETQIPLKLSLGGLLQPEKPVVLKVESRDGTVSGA
smiles,measurement,setting,value
Cc1cc(O)c2c(c1)C(=O)c1cccc(O)c1C2=O,outcome,[1],inactive
same,outcome,[2],inactive
same,outcome,[3],inactive
same,outcome,[4],inactive
Cc1ccc(O)c(C(CCN(C(C)C)C(C)C)c2ccccc2)c1 (centres undefined),Potency,[5],inactive
same,outcome,[4],inactive
CCCCCCCCCCCC(CC1OC(=O)C1CCCCCC)OC(=O)C(CC(C)C)NC=O (centres undefined),outcome,[4],inactive
COc1ccc([C@@H]2CNC(=O)C2)cc1OC1CCCC1,Potency,[6],inactive
same,outcome,[7],inactive
same,Potency,[8],inactive
same,Potency,[9],inactive
C[C@@]12C(=O)OC(=O)[C@@]1(C)C1CCC2O1,Potency,[5],inactive
same,outcome,[4],inactive
COc1ccc2c(c1OC)C(=O)OC2[C@H]1c2c(cc3c(c2OC)OCO3)CCN1C (some centres undefined),outcome,[10],inactive
same,outcome,[7],inactive
same,Potency,[8],15.8 µM (active)
same,Potency,[9],1.26 µM (active) and 316 nM (active) and 398 nM (active)
CC(Cc1ccc(O)c(O)c1)(NN)C(=O)O (centres undefined),outcome,[4],inactive
COC(=O)C1C2CC3c4[nH]c5cc(OC)ccc5c4CCN3CC2CC(OC(=O)c2cc(OC)c(OC)c(OC)c2)C1OC (centres undefined),outcome,[7],inactive
CN(C)CC[C@H](c1ccc(Cl)cc1)c1ccccn1,outcome,[10],inactive
same,Potency,[6],inactive
Oc1cc2c(cc1O)C1c3ccc(O)c(O)c3OCC1(O)C2 (centres undefined),outcome,[7],inactive
same,outcome,[4],inactive
CCC(C(=O)O)C1CCC(C)C(C(C)C(O)C(C)C(=O)C(CC)C2OC3(C=CC(O)[C@@]4(CC[C@](C)(C5CC[C@@](O)(CC)C(C)O5)O4)O3)C(C)CC2C)O1 (some centres undefined),outcome,[4],inactive
OCC(O)C(O)C(O)CO (centres undefined),Potency,[5],inactive
same,outcome,[4],inactive
CCOC(=O)C1=C(C)NC(=S)NC1c1cccc(O)c1 (centres undefined),outcome,[7],inactive
c1coc(CNc2ncnc3nc[nH]c23)c1,outcome,[4],inactive
O=C(O)C=Cc1ccc(Cn2ccnc2)cc1,outcome,[7],inactive
same,Potency,[8],0.0794 µM (active)
COc1ccc(C(C)=O)c(O)c1,Potency,[5],1.26 µM (active)
same,outcome,[7],inactive
same,outcome,[4],inactive
O=c1c(O)c(-c2ccc(O)c(O)c2)oc2cc(O)ccc12,Potency,[6],20 µM (active)
same,Potency,[5],39.8 µM (active)
same,outcome,[7],inactive
same,Potency,[8],inactive
same,Potency,[9],inactive
same,outcome,[4],inactive
